Source: PubChem BioAssay
Unmarked numbers belong to inactive results. The rule behind the calls is not given here.

Each compound was assayed on Aerobactin synthetase IucA (Klebsiella pneumoniae, hypervirulent) (assay: IucA enzyme inhibition, biochemical, LOPAC library, absorbance readout (AID 1346212;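 note: 100% = no compound wells and 0% = no enzyme wells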)). Conditions: IucA enzyme assay, absorbance (OD) readout; active compounds read low;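 tested at 8 µM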.
`CC(C)C[C@H](NP(=O)(O)O[C@@H]1O[C@@H](C)[C@H](O)[C@@H](O)[C@H]1O)C(=O)N[C@@H](Cc1c[nH]c2ccccc12)C(=O)O` gave a remaining activity of 89.8%. For `O=C1Nc2ccc(I)cc2/C1=C/c1cc(Br)c(O)c(Br)c1`, the remaining activity was 113%. `COc1ccc(CC(C)NCC(O)c2ccc(O)c(NC=O)c2)cc1` (stereo not given) gave a remaining activity of 102%. `COc1cc(OC)c(/C=C2/C(=O)Nc3ccccc32)c(OC)c1` showed a remaining activity of 99.3%. `CC[C@H](C)[C@H]1O[C@]2(CC[C@@H]1C)C[C@@H]1C[C@@H](C/C=C(\C)[C@@H](O[C@H]3C[C@H](OC)[C@@H](O[C@H]4C[C@H](OC)[C@@H](O)[C@H](C)O4)[C@H](C)O3)[C@@H](C)/C=C/C=C3\CO[C@@H]4[C@H](O)C(C)=C[C@@H](C(=O)O1)[C@]34O)O2` showed a remaining activity of 114%. For `Oc1ccc(C2CNCCc3c2cc(O)c(O)c3Cl)cc1` (stereo not given), the remaining activity was 94.3%. Work on `CN1C2CCC1CC(OC(=O)c1c[nH]c3ccccc13)C2` (stereo not given) yielded a remaining activity of 97.7%. `CCCCCCCCCCCCCCCCCC(=O)OC(CC(=O)O)C[N+](C)(C)C` (stereo not given) was tested, and the remaining activity was 96.1%. Work on `c1cc(CN2CCCCC2)cc(OCCCNc2nc3ccccc3s2)c1` yielded a remaining activity of 101%. `Cn1cc(C(F)(F)F)nc1-c1ccc(OCC(O)CNCCOc2ccc(O)c(C(N)=O)c2)cc1` (stereo not given) gave a remaining activity of 96.8%. For `O=c1cc(N2CCOCC2)oc2c(-c3ccccc3)cccc12`, the remaining activity was 110%. `C[C@@H](NC(=O)/C(C#N)=C/c1ccc(O)c(O)c1)c1ccccc1` showed a remaining activity of 97.8%. For `O=C(OCCN1CCOCC1)C1(c2ccccc2)CCCCC1`, the remaining activity was 123%. With `Oc1cc(O)cc(/C=C/c2ccc(O)c(O)c2)c1` the remaining activity was 125%. Work on `CCN1CCC[C@H]1CNC(=O)c1cc(S(N)(=O)=O)ccc1OC` yielded a remaining activity of 122%. Work on `Cn1cc(C2=C(c3ccc(Cl)cc3Cl)C(=O)NC2=O)c2ccccc21` yielded a remaining activity of 116%. Work on `O=C1CCC(c2ccc(-n3ccnc3)cc2)=NN1` yielded a remaining activity of 111%. `COc1cc2ncnc(Nc3cccc(Cl)c3)c2cc1OC` gave a remaining activity of 106%. Work on `CCN1C(=O)C=CC1=O` yielded a remaining activity of 102%. `NC1C=CC=C(C(=O)O)C1` (stereo not given) was tested, and the remaining activity was 125%. In the case of `COc1ccccc1N1CCN(CCCNc2cc(=O)n(C)c(=O)n2C)CC1`, the remaining activity is reported as 97%. Work on `C[C@]12CC[C@@H]3c4ccc(O)cc4CC[C@H]3[C@@H]1CCC2=O` yielded a remaining activity of 103%. `N[C@H](C(=O)O)c1cc(O)cc(O)c1` was tested, and the remaining activity was 108%. `NC(=O)c1ccc2[nH]ccc2c1` was tested, and the remaining activity was 89.8%. In the case of `CCCn1c(=O)c2c(ncn2C)n(CCC)c1=O`, the remaining activity is reported as 110%. Work on `CC1(C)CCC=[N+]1[O-]` yielded a remaining activity of 120%. `CCOC(=O)Nc1ccc(NCc2ccc(F)cc2)nc1N` showed a remaining activity of 97.8%. `S=C(S)N1CCCC1` gave a remaining activity of 83.6%. With `C[N+](C)(C)CCOC(=O)CCC(=O)OCC[N+](C)(C)C` the remaining activity was 123%. `CCCCCN(CCCCC)C(=O)C(CCC(=O)O)NC(=O)c1ccc(Cl)c(Cl)c1` (stereo not given) gave a remaining activity of 110%. For `O=C(O)CP(=O)(O)O`, the remaining activity was 89.1%. `CC[C@]1(O)C[C@H]2CN(CCc3c([nH]c4ccccc34)[C@@](C(=O)OC)(c3cc4c(cc3OC)N(C=O)[C@H]3[C@@](O)(C(=O)OC)[C@H](OC(C)=O)[C@]5(CC)C=CCN6CC[C@]43[C@@H]65)C2)C1` was tested, and the remaining activity was 109%. With `CN(C)S(=O)(=O)c1ccc2c(c1)/C(=C/c1cc3c([nH]1)CCCC3)C(=O)N2` the remaining activity was 121%. For `CCN(CC)CCCCCCCCOC(=O)c1cc(OC)c(OC)c(OC)c1`, the remaining activity was 100%. `CC(C)COC(=O)OCN1C(=O)CN(CCN2CC(=O)N(COC(=O)OCC(C)C)C(=O)C2)CC1=O` gave a remaining activity of 96.8%. With `CC1=C(C)C(=O)C(CCCCC#CCCCC#CCO)=C(C)C1=O` the remaining activity was 118%. Compound `Fc1cccc(/C=N/N=C/c2cccc(F)c2)c1` has a remaining activity of 123%. `NCC(O)(CS(=O)(=O)O)c1ccc(Cl)cc1` (stereo not given) showed a remaining activity of 103%. Compound `CNCC[C@@H](Oc1ccc(C(F)(F)F)cc1)c1ccccc1` has a remaining activity of 105%. `O=C(Nc1nc2ccccc2n1CCN1CCOCC1)c1cccc([N+](=O)[O-])c1` showed a remaining activity of 120%.
